# Screening data (PubChem)
# LASV entry inh = qHTS for Inhibitors of binding or entry into cells for Lassa Virus. Lassa virus pseudotype entry inhibition, cell reporter. Potency, µM (series often up to 37.9 µM), for the others: at the highest dose activity change, negative = inhibition, usual class: inhibitors. 300,000 compounds, 1.2% hits. AID 540256, 2011; calls by dose curve; tested in HEK293 cells; further: nearly all actives have a fitted effect of over 50% in size
# VACV Venus inh = qHTS for Stage-Specific Inhibitors of Vaccinia Orthopoxvirus: Venus Reporter Primary qHTS; Potency, µM (top dose mostly 36.5 µM), inactives show at the top dose activity change, negative = inhibition, actives largely listed as inhibitors; 330,000 compounds, 0.46% hits; AID 720580, 2013; Vaccinia virus Venus reporter expression, fluorescence; calls by dose curve; tested in A549 cells; further: nearly all actives have a fitted effect of over 30% in size
# HCV inh = qHTS Assay for Inhibitors of Hepatitis C Virus (HCV); Huh7.5.1 HCVcc-Cre infection, luciferase reporter, 44 h; Potency, µM (doses to about 41.8 µM), for the others: at the highest dose activity change, negative = inhibition, usual class: inhibitors; 340,000 compounds, 3.4% hits; active means well fitted inhibition curve with a large enough effect; inconclusive means small, poorly fitted or top-dose-only effect, or another doubt; inactive means no such curve, though single readings can be large or run the other way
#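 Reporter virus HCVcc-Cre (~0.5 moi) infects cells exposed to compound; seeding density 1,000 cells/well with 4 h settling beforehand. Luminescence, 15 sec read, taken 44 h post-infection following a 15 min RT substrate incubation.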
# Vaccinia mCherry = qHTS for Stage-Specific Inhibitors of Vaccinia Orthopoxvirus: mCherry Reporter Primary qHTS. Vaccinia virus mCherry reporter infection, fluorescence. 310,000 compounds, 0.63% hits. Potency, µM (series often up to 36.5 µM), for the others: at the top dose activity change, negative = inhibition, hits mostly inhibitors; calls by dose curve; tested in A549 cells; further: nearly all actives have a fitted effect of over 35% in size
# FMDV antiviral = High Throughput Screening for Foot and Mouth Disease Virus Antivirals; FMDV antiviral cell-based qHTS; 410,000 compounds, 1.2% hits; Potency, µM (series often up to 57.9 µM), for inactives: top-dose activity change, negative = inhibition, most hits filed as inhibitors; calls by dose curve; tested in HEK293T cells; further: read-out not given here; nearly all actives have a fitted effect of over 45% in size
# MARV entry inh = qHTS for inhibitors of binding or entry into cells for Marburg Virus; AID 540276, 2011; Potency, µM (highest dose often 37.8 µM), for inactives: at the top dose activity change, negative = inhibition, most hits filed as inhibitors; Marburg virus pseudotyped entry inhibition, cell reporter; 300,000 compounds, 1.8% hits; calls by dose curve; tested in HEK293 cells
# * marks the source's active call; other numbers are inactive results; i = inactive; ? = inconclusive; . = not tested or not shown; ! = not active in a repeat; [ ] = another dose, or the depositor's remark. The list is not random: actives were taken first. Their share in the collection is about 5.3%. On the % scale 0 is the no-effect control and ±100 the full control effect; potency means the concentration at half of the fitted maximal effect.
SMILES,LASV entry inh,VACV Venus inh,HCV inh,Vaccinia mCherry,FMDV antiviral,MARV entry inh
Cc1cc(C)n(CCCN2CCC(C(=O)Nc3cccc(-c4cccc(F)c4)c3)CC2)n1,-8%,?,?,?,?,13µM*
CCN(CC)CCCOc1cc2nc(N3CCCN(C)CC3)nc(NC3CCN(C)CC3)c2cc1OC,.,10µM*,.,7.1µM*,.,.
O=C(CN1C(=O)c2cccc3cccc1c23)Nc1cccc(F)c1,?,18%,.,17%,2%,?
COc1cccc([C@@H]2Oc3ccc(OC)cc3/C(=N/OC[C@@H](O)COCc3ccco3)[C@@H]2O)c1,.,.,.,.,.,14%[14.2 µM]
O=C(COC(=O)c1cc(Br)ccc1Cl)NC(=O)NCc1ccccc1,-5%,-9%,5%,i,2%,-3%[46.1 µM]
COc1ccccc1N1CCN(c2nc(CNC(=O)c3ccc(C)c(C)c3)nc3ccccc23)CC1,.,0%,.,i,2%,.
COC(=O)C(CCSC)NC(=O)Cn1ncc2c([nH]c3ccccc32)c1=O (stereo not given),9%[46.1 µM],-5%,.,-3%,-8%,.
NNC(=O)c1cc2ccccc2cc1O,13%,-8%,36%,-22%,6.3µM*,?
CC(=O)NC1=C(N(C)C2CCS(=O)(=O)C2)C(=O)c2ccccc2C1=O (stereo not given),7.1µM*,-1%,-58%,-10%,13µM*,?
CC1CN(CCCSc2ccc(Cl)cc2)CC(C)O1 (stereo not given),-7%,-19%,13µM*,-8%,-22%,-25%[46.1 µM]
Cc1ccc(C)c(N2CCN(C3(c4ccccc4)C(=O)c4ccccc4C3=O)CC2)c1,8%[46.1 µM],-10%,.,-15%,-12%,-2%[46.1 µM]
COc1ccc(CCN(C)CC(O)COC(c2ccc(F)cc2)c2ccc(F)cc2)cc1OC (stereo not given),?,-27%,?,i,-11%,5.6µM*
Cc1nc2ccccc2c(=O)n1NC(=O)Cc1ccc(Br)cc1,?,-9%,13%,1.8µM*,0%,-10%
CN(C)c1ccc(/C=C/c2nc3ccccc3c(=O)[nH]2)cc1,.,-15%,-11%,i,10µM*,.
CCN(C(=O)COC(=O)CNC(=O)c1ccccc1C)C1=CCCCC1,.,.,1%,.,-9%,.
CS(=O)(=O)N1CCCc2cc(C(=O)Nc3cccc(C(F)(F)F)c3)ccc21,?,-10%[7.34 µM],.,-12%[7.34 µM],25µM*,-27%[46.1 µM]
CCOc1ccc(OCC)c(NC(=O)C(NS(=O)(=O)c2ccc(Br)s2)c2ccccc2)c1 (stereo not given),-6%[46.1 µM],-24%,.,-24%,9%,-6%[46.1 µM]
CC(C)(C)c1ccc(NC(=O)COC(=O)c2ccc(NS(=O)(=O)c3ccc(F)c(F)c3)cc2)cc1,13µM*,?,0%,-1%,?,?
Cc1cccc2cc(-c3nc4ccc(C(=O)O)cc4[nH]3)c(=O)oc12,?,-9%,1%,i,7.9µM*,?
C=CCc1cccc(/C=N/NC(=O)CNc2ccccc2)c1O,?,?,?,.,14%,?
C=CCc1cccc(/C=N/NC(=O)CCCNc2ccc(C)cc2)c1O,?,?,-11%,13µM*,-3%,?
CS(=O)(=O)c1nc(-c2ccccc2)cc(-c2ccccc2)c1C#N,15µM*,-21%,28µM*,-7%,?,13µM*
COc1ccc(NC(=O)c2ccccc2OCC(=O)Nc2ccc(Br)cc2)cc1,.,-22%,.,-18%,.,.
CCN1C/C(=C/c2ccc(OC)c(O)c2)C(=O)/C(=C/c2ccc(OC)c(O)c2)C1,.,?,?,?,-21%,.
O=C(C1CCC1)N1CCc2cc(S(=O)(=O)NCCN3CCN(c4ccccc4F)CC3)ccc21,16µM*,?,?,?,-22%,13µM*
SMILES,LASV entry inh,VACV Venus inh,HCV inh,Vaccinia mCherry,FMDV antiviral,MARV entry inh
CCCCCCC(C)(C)c1ccc([C@@H]2C[C@H](O)CC[C@H]2CCCO)c(O)c1,?,?,?,?,?,13µM*
Cc1ccc(Oc2cc([N+](=O)[O-])cc3c2C(=O)Nc2ccccc2O3)cc1,?,-9%,13µM*,?,?,?
COc1cccc(NC(=O)CN(C)C(=O)c2ccc3c(c2)C(=O)N(CCC(C)C)C3=O)c1,.,.,-5%,.,?,.
O=c1nc2n(-c3ccccc3F)c3ccccc3cc-2c(=O)[nH]1,?,-1%,.,-10%,0%,-16%[46.1 µM]
COc1ccc(/C=N/NC(N)=S)cc1,1%,5.6µM*,?,6.3µM*,4%,9%[46.1 µM]
COc1ccc(CNC(=O)C2(C)Cc3c(-c4cccc(C(N)=O)c4)ccnc3O2)cc1OC (stereo not given),.,-17%,.,-2%,-15%,.
NC1=C(Br)C(=O)c2ccccc2C1=O,-10%,?,?,-49%,-19%,?
COc1cccc(OCCn2cc(C(=O)c3ccco3)c3ccccc32)c1,?,-11%,20µM*,-23%,-2%,?
COc1cc(/C=C2\CC/C(=C\c3ccc(OCCO)c(OC)c3)C2=O)ccc1OCCO,1%,4%,?,i,35µM*,?
COC(=O)c1c(C)c2c(C)cc3ccccn3c-2c1C(=O)OC,-22%,-21%,10µM*,.,?,-25%
C[n+]1ccc(/C=C/c2c[nH]c3ccc(F)cc23)cc1,.,.,1µM*,.,?,.
CC(=O)OCCCNc1cc(SCc2ccco2)c2nonc2c1[N+](=O)[O-],?,?,0%,11µM*,35µM*,13µM*
Cc1cccc(NC(=O)CN2CCN(C(=O)c3ccc(-c4nc5ccccc5s4)o3)CC2)c1C,?,4%,?,4%,-9%,?
O=C(c1cscn1)N1CCOc2ccc(CN3CCC(Oc4cccnc4)CC3)cc2C1,.,-5%,.,-7%,-15%,.
COc1cc2c(cc1NC(=O)CSc1nccn1C)oc1ccccc12,?,.,2.8µM*,.,56%,?
CCCN(CCC)CCCNC(=S)Nc1ccc2nc(N3CCCC3)cc(C)c2c1,.,.,10µM*,.,-13%,.
